Hit rate of the full screen: of about 39,000 compounds, about 3,300 (8.5%) were called active. What follows is part of a selection rich in actives, with near analogues and random picks from the rest.
tested on: HepG2; experiment: cytotoxicity call (relative viability < 0.9); settings: 10 µM

SMILES	cytotoxicity call
C[C@@H]1CCCCO[C@H](CN(C)C(=O)CCCN(C)C)[C@H](C)CN([C@@H](C)CO)C(=O)c2cc(NC(=O)Nc3ccc(F)cc3)ccc2O1	inactive
C[C@H]1CN([C@@H](C)CO)C(=O)Cc2cc(NC(=O)Cc3ccccc3)ccc2O[C@@H]1CN(C)S(C)(=O)=O	inactive
Cn1cc(C[C@@H](N)C(=O)O)c2ccccc21	inactive
COc1ccc(NC(=O)Nc2ccc3c(c2)C(=O)N([C@H](C)CO)C[C@@H](C)[C@H](CN(C)Cc2ccc(C(F)(F)F)cc2)O3)cc1	active
C[C@@H]1CN([C@@H](C)CO)C(=O)Cc2cc(NC(=O)Cc3cn(C)c4ccccc34)ccc2O[C@@H]1CN(C)Cc1ccc(Oc2ccccc2)cc1	active
C[C@H]1CCCCO[C@H](CN(C)C(=O)Nc2ccc(C(F)(F)F)cc2)[C@@H](C)CN([C@@H](C)CO)C(=O)c2cc(NS(=O)(=O)c3cccs3)ccc2O1	inactive
C[C@H](CO)N1C[C@H](C)[C@H](CN(C)S(=O)(=O)c2cccs2)Oc2ncc(C#Cc3cccc(F)c3)cc2C1=O	inactive
COc1ccc(C#Cc2ccc3c(c2)[C@]2(C(=O)N3)[C@H](c3ccc(O)cc3)N3[C@H](c4ccccc4)[C@H](c4ccccc4)OC(=O)[C@H]3[C@@H]2C(=O)N2CCCCCCC2)cc1	inactive
COc1ccc(S(=O)(=O)N(C)C[C@@H]2Oc3c(NC(=O)c4ccncc4)cccc3C(=O)N([C@H](C)CO)C[C@H]2C)cc1	inactive
C[C@H](CO)N1C[C@H](C)[C@@H](CN(C)C(=O)Nc2ccc(F)cc2)Oc2c(NS(C)(=O)=O)cccc2C1=O	inactive
COc1ccc(S(=O)(=O)N(C)C[C@H]2Oc3ccc(NS(=O)(=O)c4ccccc4)cc3C(=O)N([C@@H](C)CO)C[C@H]2C)cc1	inactive
C[C@H](CO)N1C[C@H](C)[C@@H](CN(C)C(=O)Nc2ccc(C(F)(F)F)cc2)OCCCC[C@H](C)Oc2ccc(NC(=O)Cc3ccccc3)cc2C1=O	inactive
COC(=O)[C@@H]1N2C(=O)[C@@H](N3C[C@](C)(OC)O[C@@H](Cc4ccccc4)[C@H]3/C=C/C3CC3)[C@H]2SC1(C)C	inactive
NC(=O)NCC#Cc1ccc2c(c1)[C@]1(C(=O)N2)[C@H](C(N)=O)[C@H]2C(=O)O[C@H](c3ccccc3)[C@H](c3ccccc3)N2[C@@H]1c1ccccc1OCCO	inactive
C[C@@H]1CN([C@H](C)CO)C(=O)c2cc(NC(=O)Nc3ccccc3)ccc2O[C@@H](C)CCCCO[C@H]1CN(C)Cc1ccc(Cl)c(Cl)c1	active
COC(=O)[C@H](Cc1ccccc1)N1CC2=C[C@@H](C3CC3)n3c(=O)n(C)c(=O)n3[C@H]2[C@@H]1[C@@H](O)CCn1cc(COc2ccccc2/C=C(C)/C=C/C(=O)NO)nn1	inactive
O=C(CN1CCOCC1)N[C@H]1CC[C@H](CCNC(=O)C2CCC2)O[C@H]1CO	inactive
C[C@H](CO)N1C[C@H](C)[C@@H](CN(C)Cc2ccc(Cl)c(Cl)c2)Oc2ccc(NC(=O)Cn3cnnn3)cc2C1=O	inactive
C[C@@H]1CN([C@@H](C)CO)C(=O)c2cc(NC(=O)CCCN(C)C)ccc2O[C@@H](C)CCCCO[C@@H]1CN(C)S(C)(=O)=O	inactive
C[C@@H]1CN([C@H](C)CO)C(=O)c2cc(NS(C)(=O)=O)ccc2O[C@H]1CN(C)Cc1ccc(C(=O)Nc2ccccc2N)cc1	inactive
C[C@@H]1CN([C@@H](C)CO)C(=O)c2cc(NC(=O)CCC(F)(F)F)ccc2O[C@@H](C)CCCCO[C@@H]1CN(C)CC1CCCCC1	inactive
C[C@H]1CCCCO[C@H](CN(C)S(=O)(=O)c2ccc(Cl)cc2)[C@@H](C)CN([C@@H](C)CO)C(=O)c2cc(NS(=O)(=O)c3ccc(F)cc3)ccc2O1	active

SMILES	cytotoxicity call
COc1ccc(CN(C)C[C@H]2OCCCC[C@@H](C)Oc3ccc(NC(=O)Nc4cccc5ccccc45)cc3C(=O)N([C@H](C)CO)C[C@@H]2C)cc1	active
C[C@H]1CN([C@@H](C)CO)C(=O)c2cc(NC(=O)Nc3ccc(C(F)(F)F)cc3)ccc2O[C@H]1CN(C)Cc1ccc(-c2ccccc2)cc1	active
C[C@@H]1CN([C@@H](C)CO)S(=O)(=O)c2ccc(-c3cncnc3)cc2O[C@@H]1CN(C)C(=O)c1ccc2c(c1)OCO2	inactive
C[C@H](CO)N1C[C@H](C)[C@H](CN(C)Cc2ccc(Oc3ccccc3)cc2)Oc2ccc(NC(=O)Nc3ccc(C(F)(F)F)cc3)cc2C1=O	active
CCCC(=O)Nc1ccc2c(c1)OC[C@@H](C)N(Cc1ccc(-c3ccccn3)cc1)C[C@@H](C)[C@H](OC)CN(C)C2=O	inactive
C[C@@H]1CN([C@H](C)CO)C(=O)c2cc(C#Cc3ccncc3)cnc2O[C@@H]1CN(C)S(=O)(=O)c1ccccc1F	inactive
C[C@H](CO)N1C[C@H](C)[C@H](CN(C)S(=O)(=O)c2cn(C)cn2)Oc2ccc(NS(=O)(=O)c3ccc(F)cc3)cc2C1=O	inactive
COc1c(N2CCNC(C)C2)c(F)cc2c(=O)c(C(=O)O)cn(C3CC3)c12 (centres undefined)	active
CCOC(=O)Nc1nc2ccccc2[nH]1	inactive
O=C(C[C@@H]1C=C[C@@H](NS(=O)(=O)c2ccccc2)[C@@H](CO)O1)NCc1ccncn1	inactive
NC(=O)Cn1nnc(-c2ccccc2)n1	inactive
Cc1ccc(S(=O)(=O)Nc2ccc3c(c2)C(=O)N([C@@H](C)CO)C[C@H](C)[C@H](CN(C)C(=O)Nc2c(C)noc2C)OCCCC[C@@H](C)O3)cc1	inactive
CC(C)NC(=O)Nc1ccc2c(c1)CC(=O)N([C@@H](C)CO)C[C@H](C)[C@@H](CN(C)S(=O)(=O)c1ccc(F)cc1)O2	inactive
C[C@@H]1CN([C@@H](C)CO)C(=O)c2cc(NC(=O)Cn3cnnn3)ccc2O[C@H]1CN(C)S(=O)(=O)c1cn(C)cn1	inactive
COc1ccc(NC(=O)Nc2ccc3c(c2)C(=O)N([C@H](C)CO)C[C@H](C)[C@H](CN(C)Cc2ccc(C(F)(F)F)cc2)OCCCC[C@@H](C)O3)cc1	inactive
C[C@@H]1CN([C@H](C)CO)C(=O)c2cc(NS(=O)(=O)c3cn(C)cn3)ccc2O[C@@H]1CN(C)S(=O)(=O)c1cccs1	inactive
C[C@@H]1CCCCO[C@@H](CN(C)S(=O)(=O)c2cccs2)[C@H](C)CN([C@H](C)CO)C(=O)c2cc(NC(=O)NC3CCCCC3)ccc2O1	active
COC(=O)C[C@H]1CC[C@H]2[C@H](COc3ccc(NS(=O)(=O)c4ccccc4Cl)cc3C(=O)N2C)O1	inactive
Cc1noc(C)c1NC(=O)Nc1ccc2c(c1)C(=O)N([C@H](C)CO)C[C@H](C)[C@@H](CN(C)C(=O)Nc1ccccc1)OCCCC[C@H](C)O2	inactive
COc1ccc(CN(C)C[C@@H]2OCCCC[C@@H](C)Oc3ccc(NC(=O)Nc4ccc5c(c4)OCO5)cc3C(=O)N([C@@H](C)CO)C[C@@H]2C)cc1	active
CCNc1nc(SCC(N)=O)nc(N2CCOCC2)n1	inactive
Cc1ccc(S(=O)(=O)Nc2ccc3c(c2)C(=O)N([C@H](C)CO)C[C@@H](C)[C@H](CN(C)Cc2ccc4c(c2)OCO4)OCCCC[C@@H](C)O3)cc1	inactive

SMILES	cytotoxicity call
O=c1[nH]cc(N2CCCCC2)c(=O)[nH]1	inactive
Cc1ccc(S(=O)(=O)Nc2ccc3c(c2)C(=O)N([C@@H](C)CO)C[C@@H](C)[C@@H](CN(C)Cc2ccc(Cl)c(Cl)c2)O3)cc1	active
COc1ccc2c3c(ccc2c1)-c1[nH]c2ccccc2c1CC3	inactive
C[C@@H]1CN([C@@H](C)CO)C(=O)c2cccc(NC(=O)C3CCCCC3)c2O[C@@H]1CN(C)S(=O)(=O)c1cn(C)cn1	inactive
CS(=O)(=O)N1C[C@@H](O)COC[C@@H]2O[C@H](CC(=O)NCc3ccccc3)CC[C@H]21	inactive
O=C(C[C@@H]1C[C@@H]2c3cc(NC(=O)Nc4ccc(C(F)(F)F)cc4)ccc3O[C@@H]2[C@H](CO)O1)NC1CCCCC1	active
C[C@H](CO)N1C[C@H](C)[C@H](CN(C)Cc2ccc(Oc3ccccc3)cc2)Oc2ccc(NC(=O)Nc3ccccc3)cc2CC1=O	inactive
C[C@@H]1CCCCO[C@@H](CN(C)CC2CCCCC2)[C@@H](C)CN([C@@H](C)CO)C(=O)c2cc(NC(=O)Nc3ccccc3)ccc2O1	active
C[C@@H]1CCCCO[C@@H](CN(C)C(=O)NC2CCCCC2)[C@H](C)CN([C@@H](C)CO)C(=O)c2cc(NC(=O)c3ccccc3)ccc2O1	inactive
C[C@@H]1CCCCO[C@@H](CN(C)C(=O)Nc2cccc3ccccc23)[C@H](C)CN([C@H](C)CO)C(=O)c2cc(NC(=O)NC3CCCCC3)ccc2O1	inactive
COc1ccc(CN(C)C[C@H]2OCCCC[C@H](C)Oc3ccc(NS(=O)(=O)c4ccc(OC)cc4)cc3C(=O)N([C@H](C)CO)C[C@@H]2C)cc1	inactive
CNCCCN1c2ccccc2CCc2ccccc21.Cl	active
CCN1[C@@H]2O[C@@H]3O[C@H]4[C@H](O[C@H]3O[C@@H]2N(CC)S1(=O)=O)N(CC)S(=O)(=O)N4CC	inactive
C[C@@H]1CCCCO[C@@H](CN(C)Cc2ccc(C(F)(F)F)cc2)[C@H](C)CN([C@H](C)CO)C(=O)c2cc(NS(=O)(=O)c3cccs3)ccc2O1	active
COc1ccc(S(=O)(=O)Nc2ccc3c(c2)[C@H]2C[C@H](CC(=O)NCC4CC4)O[C@@H](CO)[C@H]2O3)cc1	inactive
C[C@@H]1CN([C@@H](C)CO)C(=O)c2cccc(NS(=O)(=O)c3ccccc3)c2O[C@H]1CN(C)S(=O)(=O)c1cccs1	inactive
Cc1ccc(S(=O)(=O)N(C)C[C@@H]2Oc3ccc(NC(=O)Nc4ccc(C(F)(F)F)cc4)cc3CC(=O)N([C@H](C)CO)C[C@H]2C)cc1	inactive
CO[C@H](CN(C)S(=O)(=O)c1ccc(F)cc1)[C@@H](C)CN([C@H](C)CO)S(=O)(=O)c1cccc(Cl)c1	inactive
C[C@@H]1CN([C@@H](C)CN=[N+]=[N-])C(=O)c2cc(NC(=O)Nc3ccccc3)ccc2O[C@@H](C)CCCCO[C@H]1CN(C)S(=O)(=O)c1ccc(F)cc1	active
COc1ccc(NC(=O)Nc2ccc3c(c2)CC(=O)N([C@H](C)CO)C[C@H](C)[C@@H](CN(C)CC2CCCCC2)O3)cc1	inactive

Source: the antibiotic and cytotoxicity screens of Wong et al. (2023)
